USP30 inh = inhibitors of human USP30 deubiquitinase. Q70CQ3. inhibition, % at 25 µM. hit rate 5.3% among 47,000. purified USP30, Ub-rhodamine cleavage fluorescence
USP17 block = human USP17-like deubiquitinase inhibition; A8MUK1; purified USP17, Ub-rhodamine cleavage fluorescence, 3 h; inhibition, % at 50 µM; hit rate 6.5% among 47,000; AID 1645855
USP8 block = blocks human USP8 ubiquitin-rhodamine cleavage; purified USP8, Ub-rhodamine cleavage fluorescence, 30 min; inhibition, % at 20 µM; hit rate 4.2% among 47,000; AID 1645853
USP28 inh = inhibitors of human USP28 deubiquitinase; Q96RU2; hit rate 3% among 47,000; inhibition, % at 25 µM; purified USP28, Ub-rhodamine cleavage fluorescence, 30 min
Large screens that a line does not name were inactive. This is a sample that favours compounds with a hit; in the whole collection about 13% have one here. No stated cut-off is given here; in the data, active means inhibition above about 30%; inactive means the rest.

Cc1cc(O)cc2cc3c(c(O)c12)C(=O)CCC3O (stereo unspecified)	USP17 block 51
CC(C)(C)c1noc(-c2ccnc(-n3cnc(C(=O)N4CCCC4)c3)c2)n1	none
Cc1ccc(N(C(=O)c2ccc3c(c2)OCCO3)C(C(=O)NC2CCCCC2)c2ccc(F)cc2)c(C)c1 (stereo unspecified)	none
c1cncc(-c2nc(NCC3CCCO3)c3c4c(sc3n2)CCCC4)c1 (stereo unspecified)	none
O=C(Cn1c(=O)n(-c2ccc(F)cc2)c(=O)c2oc3ccccc3c21)NC1CCCCC1	USP8 block 41
Cc1nc(Nc2nnc(C)s2)cc(C2CCCN2c2ncccn2)n1 (stereo unspecified)	none
CCOC(=O)N1CCN(S(=O)(=O)c2ccc(C(=O)Nc3ccc(OC)c4ccccc34)cc2)CC1	USP8 block 56
O=C(Nc1ccccc1F)c1ccc(N2CCCCS2(=O)=O)cc1Cl	none
O=C1CCS(=O)(=O)N1c1ccc(S(=O)(=O)Nc2cccc(C(F)(F)F)c2)cc1	none
CC(OC(=O)c1cccc2ccccc12)c1nc2ccccc2n1Cc1ccccc1Br (stereo unspecified)	none
CCCCNC(=O)CCCn1c(=O)c2ccccc2n(CC(=O)NCCC2=CCCCC2)c1=O	none
Cc1ccc2scc(CC(=O)N3CCCC(c4[nH]nc5nccnc45)C3)c2c1 (stereo unspecified)	none
COc1cccc(OC)c1C(=O)Nc1cccc(-n2c(C)nc3ncccc3c2=O)c1	none
Cc1cccc(Cl)c1-n1sc(=O)n(CC2CC2)c1=O	none
CC1CCC(NC(=O)C2CCCN2S(=O)(=O)c2ccc3nc(-c4ccccc4)[nH]c3c2)CC1 (stereo unspecified)	USP17 block 34.1
O=C(Nc1ccc(F)cc1F)NC1Cc2ccccc2C1	USP30 inh 66
COC(=O)C(Cc1c[nH]c2ccccc12)NC(=O)Cc1ccccc1F (stereo unspecified)	none
COc1cc(NC(=O)Cc2ccc3c(c2)OCCO3)c(OC)cc1Cl	USP30 inh 45, USP8 block 49
O=C(NCc1cccc(Br)c1)c1ccc(-c2cccnc2)nc1	none
CCc1ccc(-n2c(C)cc(/C=C3\C(=N)N4N=C(COc5cccc(C)c5)SC4=NC3=O)c2C)cc1	none
CCn1nccc1C1CCCN1S(=O)(=O)c1ccc(C)cc1 (stereo unspecified)	none
COc1ccc(Cl)cc1-n1nnc(C(=O)Nc2ccc(C)cc2C)c1C	USP17 block 31.3
CC1(C)CCc2c(cc(OCC(=O)NCc3ccncc3)c3c4c(c(=O)oc23)CCC4)O1	none
Cc1nnc2ccc(-c3noc(-c4ccc5c(c4)OCO5)n3)cn12	none (no result: USP17 block)
Cc1cc(N2CCC(C)CC2)nc2ccc(NC(=O)C3CC3)cc12	none
CC(=O)Nc1ccc(S(=O)(=O)N2CCN(c3ccc([N+](=O)[O-])c(N4CCN(C)CC4)c3)CC2)cc1	none
O=C(NCc1ccc(-c2nc(C3CC3)ncc2-c2ccccn2)cc1)c1ccncc1	none
COc1ccc(NC(=O)C2CC(=O)Nc3cc(-c4ccccc4)nn32)cc1 (stereo unspecified)	USP17 block 56
Cc1nn(-c2ccccc2)c(C)c1NC(=O)c1cnn(Cc2ccccc2)c1	USP28 inh 31
Cc1cccc(NC(=O)c2cnc(N3CCCCC3)c3ccccc23)n1	USP8 block 36.0
Cc1ccc2cc(CCNC(=O)c3cccc(Br)c3)c(=O)[nH]c2c1	USP17 block 67.1
Cc1ccccc1-c1nnc2ccc(N3CCCC3)nn12	none
CC1CCC(NC(=O)c2ccccc2N2C(=O)N3CCc4c([nH]c5ccccc45)[C@@]3(C)C2=O)CC1 (stereo partly specified)	none
O=C(CCC(=O)N1CCC(n2c(=O)[nH]c3ccccc32)CC1)c1ccc2c(c1)CCCC2	none
COc1cccc(CC2(Cc3cccc(OC)c3)C(=O)N(Cc3ccccn3)C(=O)c3ccccc32)c1	USP30 inh 36
Cc1ccccc1NC(=O)C1CCCN(S(=O)(=O)Cc2ccc(F)cc2)C1 (stereo unspecified)	none
O=C(COC(=O)C(Cc1ccccc1)NC(=O)c1ccccc1)NCc1ccc2c(c1)OCO2 (stereo unspecified)	USP17 block 46.8
Cc1cccc(NC(=O)c2cn(CC(=O)NC3CCCC3)c3nc(C)ccc3c2=O)c1	USP17 block 47.7
CCC1CCCCN1CC(=O)Nc1ccc2c(c1)OCCO2 (stereo unspecified)	none
Cc1sc(-c2ccncc2)nc1OC(=O)c1ccc(F)cc1F	none
Cc1cccc(NC(=O)c2nnn(-c3ccccc3Cl)c2C)c1C	USP28 inh 38.7
CCC(=O)N1CCCc2ccc(NC(=O)c3cccc(OC)c3)cc21	USP28 inh 37.3
COc1ccc(CCNC(=O)CSc2cn(CCNC(=O)c3ccc(F)cc3)c3ccccc23)cc1OC	USP30 inh 68, USP17 block 50
CN(C(=O)c1cccc2cccnc12)c1nc2c(s1)CCc1occc1-2	USP17 block 69.2, USP8 block 63.8
COc1ccc(CC(=O)OCC(=O)N2c3ccccc3NC(=O)C2(C)C)cc1	USP17 block 34, USP8 block 33
Cc1sc2nc(SCC(=O)Nc3cccc(F)c3)n(Cc3ccco3)c(=O)c2c1C	none
CCOc1ccc(C(=O)Cn2c(=O)n(CC3CCCO3)c(=O)c3cc(OC)c(OC)cc32)cc1Cl (stereo unspecified)	USP17 block 71
CC(C)C(NC(=O)c1ccccc1Cl)C(=O)OCC(=O)NCc1ccc2c(c1)OCO2 (stereo unspecified)	none
Nc1ccccc1SCc1noc(-c2cccs2)n1	USP28 inh 73
CN(C)S(=O)(=O)c1ccc2nc(NC(=O)c3ccc4ccccc4n3)sc2c1	none
CC1(c2ncc(CNC(=O)c3n[nH]c4c3CCCC4)cn2)CCCCO1 (stereo unspecified)	USP30 inh 31.6
Cc1ccc(COc2cc(C(=O)NCCc3ccc(Cl)cc3)c3ccccc3n2)cc1	none
COc1cccc(CN2CCCC23Cc2ccccc2CNC3=O)c1 (stereo unspecified)	none
Cc1cc(NS(=O)(=O)c2ccc(NC(=O)c3cccc4ccccc34)cc2)no1	none
Cc1ccc(NC(=O)c2cc3c(s2)CCC3)cc1	USP17 block 49, USP8 block 49, USP28 inh 37
COc1ccc(-c2noc(-c3ccc(N4CCC5(CC4)OCCO5)nn3)n2)cc1	USP17 block 44.6
O=C(COC(=O)c1nn(-c2ccccc2)c(=O)c2ccccc12)c1ccc2c(c1)OCCO2	none
COc1ccc(S(=O)(=O)N(CC(=O)N2CCc3ccccc3C2)Cc2ccccc2)cc1	none
COc1ccc(NC(=O)c2nnc(C(=O)NCCN3CCCCCC3)s2)cc1	USP30 inh 51.9, USP17 block 46.5
Cc1nc(S(=O)(=O)N(C)C2CCCCC2)cn1C	none
COc1ccc(C(=O)c2c[nH]c3ccccc3c2=O)cc1	USP17 block 32.4 (no result: USP30 inh, USP28 inh)
COc1ccc(CCn2cnc3c4ccccc4n(C)c3c2=O)cc1	none
O=C(CCc1nc2sc3c(c2c(=O)[nH]1)CCCCC3)Nc1ccc(F)cc1F	USP8 block 42.2
Cc1cc(C)c(O)c(-c2cc(C(=O)Nc3ccccc3Cl)[nH]n2)c1	USP30 inh 46.1, USP17 block 68.3, USP8 block 96.8
N#Cc1cccc(C(=O)Nc2cccc(Oc3ccccc3)c2)c1	none
COc1cccc(-c2nc(C(N)=O)c3[nH]c(=O)n(-c4cccc(Cl)c4)c3n2)c1OC	USP17 block 50.7
c1ccc(Cn2ncc3c(SCc4nc5ccccc5[nH]4)ncnc32)cc1	USP30 inh 47
COc1cc(NC(=O)Cn2c(=O)n(-c3ccc(CC(=O)NCc4ccco4)cc3)c(=O)c3ccccc32)cc(OC)c1	none

Source: PubChem (Buhrlage Lab, Dana-Farber Cancer Institute and Novartis Institutes for BioMedical Research (Cambridge, Mass))
